PubChem BioAssay AID1259417 (TB Discovery Research, Infectious Disease Research Institute, 2018)
In all, about 1,100 compounds went through this assay and about 760 (69%) were called active. How the calls were made is not given here. The set was probably picked from earlier hits. This is one part of the list.

Assay: M. tuberculosis growth inhibition, HTS (AID 1259417);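 further: bacteria grown with compound for 5 days at 37 °C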
Settings: stronger effect = higher value, concentration not given here
[1] = M. tuberculosis DsRed fluorescence growth inhibition
[2] = M. tuberculosis growth inhibition

Cc1cccc2sc(NC(=O)c3ccc(C(C)(C)C)cc3)nc12
inhibition [1]: 12.6% (inactive) | inhibition [2]: 14.7%

CCOc1cccc(N2C(=O)CC(SC(N)=NN=C(C)c3ccc(Cl)s3)C2=O)c1 (stereo unspecified)
inhibition [1]: 6.46% (inactive) | inhibition [2]: -10.4%

O=C(/C=C/c1cccc([N+](=O)[O-])c1)c1cccs1
inhibition [1]: 94.6% (active) | inhibition [2]: 96.5%

Cc1cccc2sc(N(CCCn3ccnc3)C(=O)c3ccco3)nc12
inhibition [1]: 98.6% (active) | inhibition [2]: 99.8%

COc1ccc(C(=O)C(CN2CCOCC2)c2ccccc2)cc1 (stereo unspecified)
inhibition [1]: 42.8% (active) | inhibition [2]: 77%

CCC(=Cc1sc2ccc(OC)cc2[n+]1CCO)C=C1Sc2ccc(OC)cc2N1CCO
inhibition [1]: 9.54% (inactive) | inhibition [2]: 21%

CCN(CC)c1ccc(/C=C(/C#N)c2nc3ccccc3[nH]2)c(OC(C)C)c1
inhibition [1]: 22.6% (active) | inhibition [2]: 47%

Clc1ccc(OCCCNCc2ccccc2)c2ccccc12
inhibition [1]: -2.3% (inactive) | inhibition [2]: -30%

Cc1cc(Nc2ccc(Cl)cc2)nc(NCc2ccccc2)n1
inhibition [1]: 87.7% (active) | inhibition [2]: 79.9%

Cc1nc2ccccn2c1C(=O)NCc1ccc2c(c1)OCO2
inhibition [1]: 99.7% (active) | inhibition [2]: 99.6%

COc1ccc(CCNC(=O)c2ccc(C#CC(C)(C)O)s2)cc1
inhibition [1]: 92.7% (active) | inhibition [2]: 80.8%

O=C1Nc2ccccc2/C1=N/N=C/C1=C(N2CCOCC2)C(=C\c2ccccc2)/CC1
inhibition [1]: -1.05% (inactive) | inhibition [2]: -11.8%

COC(=O)c1c(NC(=O)c2c(F)c(F)c(F)c(F)c2F)sc2c1CCCCC2
inhibition [1]: 97.4% (active) | inhibition [2]: 93%

CC(=O)c1ccc(NC(=O)Nc2cc(OCC(F)(F)F)cc(OCC(F)(F)C(F)F)c2)cc1
inhibition [1]: 1.19% (inactive) | inhibition [2]: 22.7%

COc1ccc(CC2SC(=NN=Cc3ccccc3O)NC2=O)cc1 (stereo unspecified)
inhibition [1]: 98.1% (active) | inhibition [2]: 97.1%

Cc1nc2c(-c3ccc(Cl)cc3)cnn2c(N)c1-c1ccccc1
inhibition [1]: 13.8% (inactive) | inhibition [2]: -1.8%

CC1CCN(CCNC(=S)Nc2ccc(F)cc2)CC1
inhibition [1]: 0.916% (inactive) | inhibition [2]: -24%

CC1=CC(C)(C)Nc2ccc(OC(=O)c3cccs3)cc21
inhibition [1]: 49.6% (active) | inhibition [2]: 74.6%

COC(=O)CSc1nc(-c2ccccc2)c2c(c1C#N)CCCC2
inhibition [1]: -3.83% (inactive) | inhibition [2]: -16.2%

NC(=O)c1c(NC(=O)c2c(F)c(F)c(F)c(F)c2F)sc2c1CCCCCC2
inhibition [1]: 43.3% (active) | inhibition [2]: 78.9%

CCOC(=O)C(C#N)=Cc1ccc(-c2ccc(F)cc2)o1
inhibition [1]: 2.37% (active) | inhibition [2]: 87.5%

COc1ccc2nc(C)cc(SCC(=O)OC(C)C)c2c1
inhibition [1]: 89.3% (active) | inhibition [2]: 99.6%

CCC(C)c1ccc(O)c(NC(=S)NC(=O)c2ccc(-c3ccc(Cl)cc3)o2)c1 (stereo unspecified)
inhibition [1]: 74.3% (active) | inhibition [2]: 78.2%

COC(=O)C(Oc1ccc2c(c1)oc(=O)c1cc(OC)ccc12)c1ccccc1 (stereo unspecified)
inhibition [1]: 27.2% (active) | inhibition [2]: 79.5%

O=C(OCc1ccc(F)cc1)c1ccc2ccccc2n1
inhibition [1]: 3.6% (inactive) | inhibition [2]: 5.51%

CCOc1ccc(C(=O)Nc2ccc(N3CCN(C(=O)c4cccs4)CC3)c(Cl)c2)cc1Br
inhibition [1]: 14.9% (inactive) | inhibition [2]: -6.08%

CC1CC(C)CN(C(=O)c2ccc(CNc3c(N4CCCC4)c(=O)c3=O)cc2)C1 (stereo unspecified)
inhibition [1]: 97.5% (active) | inhibition [2]: 90%

CCOC(=O)c1c(-c2ccc(OC)c(OC)c2)csc1NC(=O)c1cccc(OC)c1OC
inhibition [1]: 4.18% (inactive) | inhibition [2]: -8.63%
